Assay [1] can be described thus: P-glycoprotein substrates identified in KB-8-5-11 adenocarcinoma cell line, qHTS therapeutic library screen (AID 1346987). Also: nearly all actives have a fitted effect of over 65% in size. Also: potency is read from the fitted curve at half-maximal effect. The gist of the method: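 In this qHTS, P-gp-rich KB-8-5-11 cells received library compounds across a concentration range. Viability was quantified by luminescence after 72 h at 37 degree C.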
On the technique in general: qHTS replaces the single test concentration by a dilution series.

Assay [2] is described as follows: NS1 protein of Zika virus - qHTS assay to identify small molecule inhibitors in human HEK 293 cells (AID 1347053). Also: series mostly up to about 46 µM; nearly all actives have a fitted effect of over 55% in size. A digest of the protocol:
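Read-out is a two-antibody TR-FRET for ZIKV NS1, normalized between uninfected cells and infected cells. Compound added 1 h before MR766 infection at MOI 0.5; human HEK 293 cells incubated 24 h, 37 C.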

A short description of assay [3]: qHTS for Inhibitors of the Functional Ribonucleoprotein Complex (vRNP) of Lassa (LASV) Arenavirus: LASV Primary Screen - GLuc reporter signal (AID 1347082; calls by dose curve; tested in HEK293 reporter line; also: series mostly up to about 57 µM; nearly all actives have a fitted effect of over 60% in size).
Assay [4] in a line: qHTS for Inhibitors of the Functional Ribonucleoprotein Complex (vRNP) of Lassa (LASV) Arenavirus: Viability assay - alamar blue signal for LASV Primary Screen (AID 1347083; calls by dose curve; tested in HEK293 reporter line; also: series mostly up to about 57 µM; nearly all actives have a fitted effect of over 80% in size).
Assay [5] is described as follows: qHTS for Inhibitors of the Functional Ribonucleoprotein Complex (vRNP) of Lymphocytic Choriomeningitis Arenaviruses (LCMV): Viability assay - alamar blue signal for LCMV Primary Screen (AID 1347085; calls by dose curve; tested in HEK293 reporter line; also: series mostly up to about 57 µM; nearly all actives have a fitted effect of over 80% in size).
In assay [6] the target is Nucleoprotein (Lymphocytic choriomeningitis virus (strain Armstrong)) (UniProt P09992). Briefly: qHTS for Inhibitors of the Functional Ribonucleoprotein Complex (vRNP) of Lymphocytic Choriomeningitis Arenaviruses (LCMV): LCMV Primary Screen - GLuc reporter signal (AID 1347086; calls by dose curve; also: series mostly up to about 57 µM; nearly all actives have a fitted effect of over 70% in size).
Assay [7] is described as follows: qHTS of pediatric cancer cell lines to identify multiple opportunities for drug repurposing: Primary screen for TC32 cells (AID 1347089). Also: nearly all actives have a fitted effect of over 60% in size. The gist of the method:
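In the primary qHTS, MIPE compounds were tested at 11 concentrations (0.78 nM to 46 µM) and NPC compounds at 8 (0.59 nM to 46 µM) on TC32 cells for 48 h. CellTiter-Glo luminescence gave viability.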

Assay [8] in a line: qHTS of pediatric cancer cell lines to identify multiple opportunities for drug repurposing: Primary screen for DAOY cells (AID 1347090). Also: nearly all actives have a fitted effect of over 55% in size. Also: potency is read from the fitted curve at half-maximal effect. A digest of the protocol: (§1)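 Cell viability, CellTiter-Glo luminescence; 500-1,000 cells/well, 8- or 11-point titration, 48 h compound exposure at 37 degrees C, 5% CO2. Controls: DMSO neutral, bortezomib 2.3 µM final as positive.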
Assay [9] can be described thus: qHTS of pediatric cancer cell lines to identify multiple opportunities for drug repurposing: Primary screen for A673 cells (AID 1347092). Also: nearly all actives have a fitted effect of over 45% in size. Also: potency is read from the fitted curve at half-maximal effect. The gist of the method:
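48 h compound exposure, A673, 500-1,000 cells/well, 37 degrees C/5% CO2. MIPE: 11-point, 0.78 nM-46 µM; NPC: 8-point, 0.59 nM-46 µM (final). Readout CellTiter-Glo luminescence after 15 min RT.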

A short description of assay [10]: qHTS of pediatric cancer cell lines to identify multiple opportunities for drug repurposing: Primary screen for SJ-GBM2 cells (AID 1347091). Also: potency is read from the fitted curve at half-maximal effect. The gist of the method:
as §1

Assay [11] in a line: qHTS of pediatric cancer cell lines to identify multiple opportunities for drug repurposing: Primary screen for SK-N-MC cells (AID 1347093). Also: potency is read from the fitted curve at half-maximal effect. A digest of the protocol:
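Metabolically active cells were quantified by ATP-dependent luminescence (CellTiter-Glo, 15 min at room temperature) following 48 h treatment. Cells had been plated at 500-1,000 per well and settled for 5 h beforehand.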

Where “and” joins values, the source holds several entries; their conditions need not be identical. Equal entries are not always repeated. Results filed as inconclusive are left out. Where a structure was tested more than once in an assay, its records may differ in their call. Calls of active or inactive are those of the source. Unless noted, calls follow the shape of the dose curve; as a rule, active = well fitted curve in the direction sought with a large enough effect; inconclusive = small, poorly fitted or top-dose-only effect, or another doubt; inactive = no such curve, though single readings can be large; an effect the other way counts as inactive or inconclusive.

Nucleoprotein (Lymphocytic choriomeningitis virus (strain Armstrong)), sequence (P09992 whole entry, looked up): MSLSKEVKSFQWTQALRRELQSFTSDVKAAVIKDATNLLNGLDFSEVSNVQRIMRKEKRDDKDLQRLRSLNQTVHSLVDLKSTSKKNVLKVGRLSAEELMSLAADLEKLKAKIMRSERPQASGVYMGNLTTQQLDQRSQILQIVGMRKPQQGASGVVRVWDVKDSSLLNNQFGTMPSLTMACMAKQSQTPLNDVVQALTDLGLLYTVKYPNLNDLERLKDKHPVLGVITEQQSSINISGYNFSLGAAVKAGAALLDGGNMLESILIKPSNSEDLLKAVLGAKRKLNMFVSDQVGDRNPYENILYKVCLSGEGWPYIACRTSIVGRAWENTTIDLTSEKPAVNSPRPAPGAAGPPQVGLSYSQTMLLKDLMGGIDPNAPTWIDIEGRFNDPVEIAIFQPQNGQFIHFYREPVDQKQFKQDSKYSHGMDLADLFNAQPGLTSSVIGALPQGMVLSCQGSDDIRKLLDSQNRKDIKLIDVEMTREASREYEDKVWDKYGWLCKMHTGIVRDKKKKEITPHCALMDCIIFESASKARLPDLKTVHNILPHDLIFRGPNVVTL

For the molecule `Oc1ccc(Cl)cc1Cc1ccccc1`, the Potency result in assay [1], in assay [2], in assay [3], in assay [4], in [5] and in [6] was “inactive” in each case. The Potency result in [7] and in assay [8] was “inactive” each time. Moreover, in assay [9], the Potency is 49.1 µM (active).
Regarding `CC(C)(C)NCC(O)c1cc(Cl)c(N)c(Cl)c1` (configuration not stated), the Potency result in [1], in assay [2], in assay [3], in assay [4], in assay [5] and in [6] was “inactive” throughout. In addition, the Potency result in assay [7], in [8], in assay [10] and in [9] was “inactive” throughout.
Regarding `CC1NCCOC1c1ccccc1` (configuration not stated), the Potency entry in assay [1], in assay [2], in [3], in [4], in [5] and in assay [6] was “inactive” throughout. For the same molecule, the Potency result in [7], in assay [8] and in [9] was “inactive” throughout.
Consider `COC[C@@H](NC(C)=O)C(=O)NCc1ccccc1`, for which the Potency entry in assay [1], in [2], in assay [3], in [4], in [5] and in assay [6] was “inactive” in each case. Also, the Potency entry in assay [7], in assay [8] and in assay [9] was “inactive” each time.
For the molecule `O=c1oc2ccccc2c(O)c1C(CC(O)c1ccc(-c2ccc(Br)cc2)cc1)c1ccccc1` (configuration not stated), the Potency entry in assay [1], in assay [2], in assay [3], in assay [4], in [5] and in assay [6] was “inactive” each time. Also, the Potency entry in [7], in assay [8], in assay [10] and in assay [9] was “inactive” throughout.
On to `CN(C)[C@@H]1C(=O)C(C(N)=O)=C(O)[C@@]2(O)C(=O)C3=C(O)c4c(O)cccc4[C@@](C)(O)[C@H]3C[C@@H]12`, for which the Potency result in [1], in [2], in [3], in assay [4], in assay [5] and in assay [6] was “inactive” in each case. In addition, the Potency result in assay [7], in assay [8], in assay [10] and in assay [9] was “inactive” throughout.
Take `FC(F)(F)c1cccc(C2=CCN(CCc3ccc4ccccc4c3)CC2)c1`: the Potency result in assay [1], in assay [2], in assay [3], in [4], in [5] and in assay [6] was “inactive” in each case. The Potency result in [7], in [8], in assay [9] and in [11] was “inactive” throughout.
`Oc1cc(Cl)ccc1Oc1ccc(Cl)cc1Cl`: the Potency entry in [1] was “inactive and 31.6 µM (active)”; in [8], 49.5 µM (active); in assay [10], 4.42 µM (active); in assay [9] it was 39.4 µM (active); in assay [11] it was 27.9 µM (active). The Potency result in assay [2], in assay [3], in assay [4], in assay [5], in assay [6] and in assay [7] was “inactive” throughout.
In the case of `O=[N+]([O-])c1cc([As](=O)(O)O)ccc1O`, the Potency entry in assay [1], in assay [2], in assay [3], in assay [4], in [5] and in assay [6] was “inactive” throughout. For the same molecule, the Potency result in [7], in assay [8], in assay [9] and in assay [11] was “inactive” each time.
Regarding `CC1OC(C)OC(C)O1` (configuration not stated), the Potency result in assay [2], in assay [3], in assay [4], in assay [5], in [6] and in assay [7] was “inactive” in each case. Besides, the Potency entry in assay [8], in assay [10] and in assay [9] was “inactive” throughout.
